Experimental data as given in ChEMBL document CHEMBL3988442, “University of Dundee, Small-Polar-MMV Screening Library” (2021).

Test system: Trypanosoma cruzi
Test: Trypanosoma cruzi phosphomannomutase and mannose-1-phosphate guanylyltransferase assay
Type: functional
Parameters: scale not given: direction of the effect not stated beside the values
Conditions: 10 µM

| SMILES | Percent Effect [%] |
| --- | --- |
| Cn1c(Cn2ccnc2)nnc1C1CCN(C(=O)C2(C)CC2)CC1 | -2.98 |
| O=C(c1cnn(-c2ccccc2F)c1)N1CCN(CCO)CC1 | 5.36 |
| O=C(NCCCn1cccn1)C1(c2ccc(Br)cc2)CC1 | -3.13 |
| COCCC(=O)N1CCC2(CN(Cc3ccc(OC)c(F)c3)C2)C1 | 5.16 |
| O=C(c1cccc(S(=O)(=O)NCCCc2ccco2)c1)N1CCOCC1 | 1.37 |
| CC(=O)N1CCN(Cc2csc(-c3cnn(C)c3)n2)CC1 | 9.21 |
| Cc1cnn(CCNCC(=O)NCc2ccccc2)c1 | 2.15 |
| CCCc1cc(NC2CCc3ncnn3C2)n2ncnc2n1 (stereo not given) | -2.74 |
| CC(C)Sc1ncccc1C(=O)NCc1ccc(CS(C)(=O)=O)cc1 | -1.74 |
| CCc1nnc2n1CCN(Cc1ccc3c(c1)OCCO3)C2 | -3.06 |
| Cc1ccc(CN2CC[C@H]3OCC[C@@H](C(=O)NC4CC4)[C@@H]3C2)o1 | -4.01 |
| Cc1nc(C)n(C2CCCN(C(=O)CCc3ccncc3)C2)n1 (stereo not given) | 2.34 |
| CCOC[C@H]1CC[C@H]2[C@H](CCN2C(=O)c2ccncc2F)O1 | 1.07 |
| Cc1ccc(C(=O)NCC2(O)CCOCC2)cc1Br | -0.772 |
| N#Cc1cn(C2CC2)c(=O)n(CC(O)c2ccc(OC(F)F)cc2)c1=O (stereo not given) | 6.01 |
| O=C(CCc1nc2cccnc2[nH]1)Nc1cccnc1 | 3.14 |
| c1cnnc(NCC2CN(Cc3cccc4c3OCCO4)CCO2)c1 (stereo not given) | 9.55 |
| Cc1cc(N2CCN(Cc3ccc(-c4cc[nH]n4)o3)CC2)cc(C)n1 | 10.2 |
| COc1ccnc(N2CCN(C(=O)CN3CCCC3=O)CC2)n1 | 2.52 |
| N#Cc1ccnc(N2CCN(Cc3cccc(F)c3)CC2)c1 | 4.2 |
